Structures are written as SMILES. In all, about 110,000 compounds were measured (“z-score”: median about -0.1, highest 2% from about 2 on). The entries come from a sample that favours the highest values as a whole. The source made the active and inactive calls.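 The calls were made as follows: active = z-score in the third read window above 3 or below -3; inactive = the rest.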

The target in this test is Metabotropic glutamate receptor 8 (Rattus norvegicus) (UniProt P70579). Put plainly: rat mGluR8 modulators via GIRK flux, primary screen, cell-based, thallium flux, HTS (AID 488969). To be noted: HEK293 rat mGluR8, GIRK (G protein-gated inwardly rectifying potassium channel) thallium flux, FluoZin2; at 10 µM; stronger effect = higher value; submaximal glutamate (EC20) added with thallium.
Sequence of Metabotropic glutamate receptor 8 (Rattus norvegicus) (P70579 whole entry, looked up): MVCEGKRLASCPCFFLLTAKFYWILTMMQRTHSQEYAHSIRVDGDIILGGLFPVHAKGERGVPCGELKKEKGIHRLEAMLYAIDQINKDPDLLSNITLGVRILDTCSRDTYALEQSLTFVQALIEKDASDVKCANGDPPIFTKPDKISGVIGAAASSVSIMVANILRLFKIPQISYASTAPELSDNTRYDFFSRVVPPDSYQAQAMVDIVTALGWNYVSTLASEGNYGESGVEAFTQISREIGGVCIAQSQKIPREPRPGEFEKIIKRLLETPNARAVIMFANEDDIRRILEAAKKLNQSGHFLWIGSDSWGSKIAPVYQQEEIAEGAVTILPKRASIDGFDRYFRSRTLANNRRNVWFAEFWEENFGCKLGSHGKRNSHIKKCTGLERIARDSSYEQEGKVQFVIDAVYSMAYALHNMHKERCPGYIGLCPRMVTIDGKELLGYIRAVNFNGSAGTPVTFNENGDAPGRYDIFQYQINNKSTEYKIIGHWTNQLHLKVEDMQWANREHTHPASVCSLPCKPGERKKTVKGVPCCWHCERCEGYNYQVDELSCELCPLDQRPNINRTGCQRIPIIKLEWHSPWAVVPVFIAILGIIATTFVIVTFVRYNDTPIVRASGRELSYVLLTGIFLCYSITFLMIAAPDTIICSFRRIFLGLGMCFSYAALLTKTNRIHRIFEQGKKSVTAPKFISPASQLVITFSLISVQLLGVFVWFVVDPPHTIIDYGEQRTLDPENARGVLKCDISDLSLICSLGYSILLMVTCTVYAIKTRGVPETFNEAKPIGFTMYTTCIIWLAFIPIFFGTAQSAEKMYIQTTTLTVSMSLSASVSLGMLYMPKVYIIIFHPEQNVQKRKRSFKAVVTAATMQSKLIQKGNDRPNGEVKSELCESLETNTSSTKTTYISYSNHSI
On to `Clc1ccc(-n2ncc3c(NCc4ccc5c(c4)OCO5)ncnc32)cc1`, for which the z-score is -0.426.
As for `CCN(CC)C(=O)n1nc(C)c(CN2C(=O)c3ccccc3C2=O)c1C`, the figure is -0.151; as for `CCOC(=O)c1cc2c(nc1NC(=S)Nc1ccccc1)CC(C)(C)OC2`, -0.292.
As for `CCCCCCn1ccc(=N)cc1`, the figure is 0.937; as for `COc1ccc(C(=O)COC(=O)CNC(=O)c2cc(OC)cc(OC)c2)cc1`, -0.208.
The figure for `COc1ccc(-c2nc(N)n(C(=O)c3ccc(C)cc3)n2)cc1` is 0.106; for `C/C(=N\NC(=S)NCc1ccccc1)c1ccc(Cl)cc1` it is 0.101; for `COc1cccc(/C=N/n2c(-c3cccs3)n[nH]c2=S)c1` it is 3.25 (active).
For the molecule `Nc1nonc1C(=O)NCCNCc1cc(Br)ccc1OCc1ccc(F)cc1`, the z-score was 0.587.
The figure for `c1ccc(Oc2cccc(CN3CCCCC3)c2)cc1` is -0.282; for `CC(C)c1ccccc1N=C1SCCN1C1CCS(=O)(=O)C1` (stereo not drawn) it is 0.193.
As to `CCCCn1c(CN2CCN(c3ccc(F)cc3)CC2)nc2c1c(=O)n(C)c(=O)n2C`, the z-score was -0.751.
As for `O=C1C(=C(c2ccccc2)c2ccccc2)Nc2ccccc21`, the figure is -1.32.
The figure for `S=c1[nH]nc(-c2ccccn2)n1/N=C/c1ccc(Br)s1` is 5.6 (active); for `CCCn1c(SC(C(=O)Nc2cccc(OC)c2)c2ccccc2)nc2ccccc2c1=O` (stereo not drawn) it is -0.276.
As for `Fc1cc(F)c2nc(N3CCCCC3)sc2c1`, the figure is -0.14; as for `CCN(CC)C(=O)COc1ccc2oc(C)c(C(=O)OC(C)C)c2c1`, -0.537.
In the case of `Cc1csc(NC(=O)CSc2nnc(-c3cc(C)on3)o2)n1`, the z-score was 0.301.
As for `Cc1cc(N2CCC(C(=O)NC3CC3)CC2)nc(-c2ccccc2)n1`, the figure is 1.41; as for `Cc1oc(-c2ccccc2Cl)nc1CSCC(=O)NC1CCCC1`, -0.0255; as for `O=C(CSc1ccccc1)N(c1ccc(Br)cc1)c1nccs1`, 9.08 (active).
Turning to `Cc1ccnc(NC(=S)NC(=O)c2ccco2)c1`, the z-score stood at 2.
The figure for `CCc1ccccc1N1C(=O)c2ccccc2S1(=O)=O` is -0.409; for `O=C(c1ccc(CS(=O)(=O)c2ccc(Br)cc2)o1)N1CCN(c2ccccn2)CC1` it is -0.169.
As for `CCOC(=O)CSc1nnc(CNc2cccc(Cl)c2)n1C`, the figure is 1.12; as for `COc1ccc(C2/C(=C(/O)c3ccccc3)C(=O)C(=O)N2CO)cc1` (stereo not drawn), 0.305.
The figure for `CN(C)S(=O)(=O)c1ccc(NC(=O)c2ccc(Br)o2)cc1` is 0.638; for `Cc1noc(/C=C/N(C)C)c1S(=O)(=O)N1CCCC(C(=O)NC2CCCCC2)C1` (stereo not drawn) it is -0.19.
As to `CCOc1ccc(NCc2cc3c(C(C)(C)C)nn(-c4ccccc4)c3[nH]c2=O)cc1`, the z-score is -0.079.
The figure for `CC(=O)c1c(C(C)=O)c(C)n(CCCCn2c(C)c(C(C)=O)c(C(C)=O)c2C)c1C` is -0.0757.
As for `O=C(CCCN1C(=O)c2cccc3cccc(c23)C1=O)N1CCN(c2ccccn2)CC1`, the figure is 0.0204; as for `O=c1c(O)c(-c2ccc3c(c2)OCO3)oc2ccccc12`, -0.981; as for `COC(=O)Cn1c(CN2CCc3ccccc3C2)nc2c1c(=O)n(C)c(=O)n2C`, 5.81 (active).
The figure for `C/C(=N\NC(=O)c1ccccc1)c1nc2ccccc2n1C` is 3.71 (active); for `CCCOc1ccc(C2/C(=C(\O)c3c(C)[nH]c(C(=O)OC)c3C)C(=O)C(=O)N2CCN(C)C)cc1` (stereo not drawn) it is 0.491; for `BrC(/C=N/Nc1nc(N2CCOCC2)nc(N2CCOCC2)n1)=C/c1ccccc1` it is -0.171.
`CC1=C(C(=O)N2CCCCC2)C(c2cccs2)C2=C(CCCC2=O)N1` (stereo not drawn): the z-score is 0.187.
The figure for `O=C(Cc1ccccc1)N/N=C/c1cccn1-c1ccc([N+](=O)[O-])cc1` is 3.83 (active); for `CCC(CC)C1C(C#N)=C(N)Oc2n[nH]c(-c3ccccc3)c21` (stereo not drawn) it is -0.557.
The figure for `Cc1nn(C(C)C(=O)NCc2ccccc2)c(C)c1[N+](=O)[O-]` (stereo not drawn) is 0.375; for `COc1ccc(CSc2nc(C)cc(=O)[nH]2)cc1Br` it is -1.02; for `C=CCn1c(=S)[nH]c2sc3c(c2c1=O)CCC3` it is 10.9 (active).
As to `COc1ccc(CCNc2oc(COc3ccccc3)nc2C#N)cc1`, the z-score is -0.509.
The figure for `COc1ccc(NC(=O)/C(=C/c2ccc3c(c2)OCO3)NC(C)=O)cc1` is -0.031; for `O=c1cc(O)c2sc3nc(-c4ccccc4)cc(C(F)(F)F)c3c2[nH]1` it is -1.89; for `CCCc1cc(-c2nc(-c3ccc(Br)cc3)cs2)ccn1` it is 0.0465.
As for `CN1CCC/C1=C/C=C1\SC(=S)NC1=O`, the figure is 2.4; as for `Cc1cc(=O)n2cc(-c3ccccc3)nc2[nH]1`, -0.318; as for `CCCCCCn1c2c(c(=N)c3c1CCC3)CCC2`, 1.81.
The figure for `N#CC1=C(N)Oc2cc(O)c(C=Nc3ccccc3)cc2C1c1ccccc1` (stereo not drawn) is -0.423; for `O=[N+]([O-])c1ccc(/C=N/NC(=S)Nc2ccccc2C(F)(F)F)o1` it is 1.06.
As to `COc1ccc(N2CCN(C(=O)NC34CC5CC(CC(C5)C3)C4)CC2)cc1`, the z-score amounted to -0.0964.
The figure for `Cc1cc(C)c2nc(NC(=O)c3ccc(OCC4CCCO4)cc3)sc2c1` (stereo not drawn) is -0.201.
Regarding `CCNC(=S)Nc1ccc(Cl)cc1Cl`, the z-score was 0.108.
As for `Cc1ccc(NC(=O)CN2C(=O)C3CCCCN3C(=O)c3ccccc32)cc1` (stereo not drawn), the figure is 0.0289; as for `CC(C)(C)NC(=O)C(=O)NNC(=O)COc1ccc(Br)cc1`, 1.89; as for `COC(=O)c1cc(=O)n(CCc2ccccc2F)c(=Nc2ccc(F)c(Cl)c2)s1`, -0.11.
As to `CN(C)S(=O)(=O)c1cccc(NC(=S)Nc2cc(Cl)cc(Cl)c2)c1`, the z-score was 8 (active).
As for `CC1CC(C)CN(CCCNC(=O)c2ccc3c(c2)NC(=O)C(N2CCCCC2)S3)C1` (stereo not drawn), the figure is 2.18; as for `CC(C)OCC(O)CCc1n[nH]c(=S)n1-c1ccccc1` (stereo not drawn), -0.224; as for `Cc1ccc(NC(=O)Cn2nnc(-c3ccccc3NC(=O)c3cccs3)n2)cc1`, -0.57.
For `O=C(Nc1ccccc1Sc1ccccc1)C1CCCO1` (stereo not drawn), the z-score came to -0.775.
The figure for `CCCCNC(=S)NCCN1CCCCC1` is 0.407; for `Oc1csc(Cc2nc(-c3ccc4ccccc4c3)cs2)n1` it is -0.78; for `COc1cc(C(=O)Nc2ccc(S(=O)(=O)NC(C)(C)C)cc2)cc(OC)c1OC` it is -0.258.
The figure for `O=C(Nc1ccccc1)c1ccccc1NS(=O)(=O)c1ccc(Cl)s1` is -3.39 (active); for `CCOc1ccc(-c2cc(C)n3nc(C(N)=O)cc3n2)cc1` it is 5.02 (active).
As for `O=C(COc1cccc(Cl)c1)NNC(=S)Nc1ccccc1`, the figure is 0.593; as for `CC1(C)CC(=O)C(N=Nc2ccc(Cl)cc2)=C(O)C1`, -0.154.
As for `COC(=O)c1nn(Cc2ccccc2)c(=O)c2ccccc12`, the z-score is 0.721.
As to `O=C1C2C3C=CC(C3)C2C(=O)N1Cc1ccc(CN2C(=O)C3C4C=CC(C4)C3C2=O)cc1` (stereo not drawn), the z-score is -0.294.
The figure for `O=c1c2c(nc3c(-c4cccc(Br)c4)c[nH]n13)CCCC2` is 6.35 (active); for `O=C(NC(=S)N1CCN(Cc2ccccc2)CC1)c1ccccc1` it is 6.31 (active); for `COc1ccc(/C=N/NC(=S)NC2CCS(=O)(=O)C2)cc1` (stereo not drawn) it is -0.113.
The figure for `CC(C)NC(=O)c1nc2ccccc2s1` is 3.05 (active); for `CCOC(=O)C1=C(CC)Nc2ccccc2N=C1NC(=O)Nc1ccccc1OC` it is 0.249; for `CCOC(=O)c1c(-c2ccccc2)oc2ccc(O)c(CN(C)C)c12` it is -0.204.
As to `Cc1cccc(N=C2NC(=O)CS2)c1`, the z-score was 0.297.
The figure for `Cc1ccc(Cl)cc1NC(=O)CSC(N)=O` is 0.476.
As for `S=c1[nH]nc(-c2ccco2)n1/N=C/c1ccc(Cl)cc1`, the figure is -0.0483; as for `Cc1ccc(OCC(O)CN2C(=O)NC(C)(C)C2=O)cc1` (stereo not drawn), -0.38.
The figure for `Cc1cccc(C)c1-n1c(SCC(=O)N2CC(=O)Nc3ccccc32)nc2ccccc2c1=O` is -0.109; for `CC(C)CNC(=S)NNC(=O)c1csc2c1CCCC2` it is -0.116.
As to `O=C(Nc1ccc(O)c(-c2nc3ccccc3o2)c1)C1(c2ccc(Br)cc2)CCCC1`, the z-score was -0.297.
As for `CCCCn1c(O)c(N=NC(=O)Cn2c(C(F)(F)F)nc3ccccc32)c2ccccc21`, the figure is 0.194.
As for `CC(C)CNC(=S)NC(=O)c1ccc([N+](=O)[O-])cc1`, the figure is 6.28 (active); as for `CCCC(=O)n1nc(-c2cccnc2)nc1N`, 0.575.
As for `O=C1NCCN1C(=O)c1ccccc1F`, the figure is 0.555.
In the case of `COc1cc(/C=N/O)c(Br)cc1OCC(=O)Nc1ccccc1C`, the z-score is -0.175.
The figure for `S=c1[nH]nc(-c2ccccc2)n1/N=C/c1cccs1` is 0.587; for `CCN(CC)S(=O)(=O)c1cc(C(=O)OCC(=O)NC2CCCc3ccccc32)ccc1C` (stereo not drawn) it is -0.154; for `O=C(COc1ccc(Cl)cc1Cl)OCC(=O)N1CCCc2ccccc21` it is -0.0629.
As for `Cc1ccc(SCCC(=O)Nc2ccc(Br)c(C)c2)cc1`, the figure is -0.0218; as for `CCOC(=O)/C(=C/c1ccc(Cl)cc1)NC(=O)c1ccco1`, -0.468.
The figure for `O=C(NCC(=O)N(Cc1ccccc1)C(C(=O)NC1CCCC1)c1cccnc1)c1ccco1` (stereo not drawn) is -0.0981.
In the case of `FC(F)(F)c1nnc2ccc(N3CCCC3)nn12`, the z-score was -0.343.
As to `Cc1ccc(NC(=S)N/C(=N/S(=O)(=O)c2ccccc2)c2ccccc2)cc1`, the z-score turned out to be 1.36.
As for `CCCn1cc(SCC(=O)NCC2CCCO2)c2ccccc21` (stereo not drawn), the figure is 0.0527.
`Cc1ccccc1C(=O)Oc1cccc(Nc2ncnc3ccccc23)c1`: the z-score was -1.4.
The figure for `COc1ccc(/C=C2\NC(=S)N(CC3CCCO3)C2=O)c(OC)c1` (stereo not drawn) is 0.39; for `CC/C(C)=N/NC(=S)NCc1ccco1` it is 0.0671; for `Cc1ccnc(SCC(=O)Nc2c(C)n(C)n(-c3ccccc3)c2=O)n1` it is -0.181.
The figure for `CN(Cc1ccccc1)C(=S)NC(=O)c1ccc(-c2ccccc2)cc1` is 4.13 (active); for `O=C(Cc1ccccc1)Nc1c[nH]c(=O)[nH]c1=O` it is -0.449.
As for `CCNC(=S)NNC(=O)c1csc2c1CCCC2`, the figure is -0.209; as for `Cc1cccc(NC(=O)NC(C)CCc2ccccc2)c1` (stereo not drawn), 4.17 (active).
For `COc1cc(/C=N\NC(=O)c2ccc(=O)[nH]n2)cc(OC)c1OC`, the z-score came out at 0.00269.
The figure for `COc1ccc(-n2c(=O)[nH]cc(C(=O)Nc3ccc(NC(C)=O)cc3)c2=O)cc1` is 9.34 (active); for `Cc1ccc(C)c(N2CCN(c3ccc(N4C(=O)COCC4=O)cc3[N+](=O)[O-])CC2)c1` it is -0.128; for `CC(C)Cn1cnc2c(c(-c3ccccc3)c(-c3ccccc3)n2Cc2ccco2)c1=N` it is 3.58 (active).
The figure for `CCOc1ccc(C(=O)Nc2ccc3c(c2)OCCO3)cc1OC` is -0.705; for `CCCC(=O)C1=C(O)C(C(=O)OC)C(C)(C)CC1=NC(C)(C)C` (stereo not drawn) it is -0.418.
The figure for `O=C(C1CCCN(S(=O)(=O)c2cccc3cccnc23)C1)N1CCc2ccccc21` (stereo not drawn) is -1.2.
